Experimental data taken from PubChem BioAssay (NCATS).
A number with no mark means an inactive call. Results filed as inconclusive are left out. Entries that show only a call come without a potency. The source made the active and inactive calls. The call rests on the fitted dose curve; in most records, active means well fitted curve in the direction sought with a large enough effect; inconclusive means small, poorly fitted or top-dose-only effect, or another doubt; inactive means no such curve, though single readings can be large; an effect the other way counts as inactive or inconclusive. Where a SMILES comes first, the peptide text is derived from it. [ ]: non-standard residue; d: D form. dPhe(4-Cl) = N[C@H](Cc1ccc(Cl)cc1)C(=O)O; d2Nal = N[C@H](Cc1ccc2ccccc2c1)C(=O)O; dCit = NC(=O)NCCC[C@@H](N)C(=O)O; d3Pal = N[C@H](Cc1cccnc1)C(=O)O

Experiments:
[1] = target: Glutathione peroxidase 1 (Homo sapiens) (UniProt P07203); assay: Primary qHTS Assay for Inhibitors of Recombinant Selenoprotein Glutathione Peroxidase 1 (GPX1) (AID 1845191); conditions: recombinant GPX1, GR-coupled NADPH fluorescence, 15 min; series mostly up to 48.8 µM; further: nearly all actives have a fitted effect of over 65% in size
Method in brief: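 GR-coupled readout: NADPH consumption tracked by fluorescence, ex 340/em 450 nm, at t=0 and after 15 min at RT. Final mix 10 nM GPX1, 1 mM GSH, 0.5 mM CHP, 0.5 mM NADPH, 100 nM GR, 0.01% BSA, following 30 min enzyme–compound preincubation.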

[2] = target: Phospholipid hydroperoxide glutathione peroxidase GPX4 (Homo sapiens) (UniProt P36969); assay: Primary qHTS Assay for Inhibitors of Recombinant Selenoprotein Glutathione Peroxidase 4 (GPX4) (AID 1845192); conditions: recombinant GPX4, GR-coupled NADPH fluorescence, 15 min; series mostly up to 50 µM; further: nearly all actives have a fitted effect of over 65% in size
Method in brief: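 Steps: GPX4 plus compound, 30 min RT; add GR/GSH/NADPH master mix; start with cumene hydroperoxide; read 340/450 nm fluorescence at 0 and 15 min. Finals were 200 nM GPX4, 1 mM GSH, 0.5 mM CHP, 0.5 mM NADPH, 100 nM GR.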

[3] = target: Luciferin 4-monooxygenase (Photinus pyralis) (UniProt P08659); assay: Primary firefly luciferase (FLuc) qHTS assay for identification of artifact compounds. (AID 1845220); conditions: purified firefly luciferase, luminescence, 5 min; series mostly up to 54.1 µM; further: nearly all actives have a fitted effect of over 60% in size
Method in brief: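 Titrated compounds were incubated 15 min at RT, protected from light, with luciferin and ATP at 10 uM; reaction started with 10 nM FLuc, luminescence imaged at 5 min, and concentration-response fitted by Hill equation.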

[4] = Primary fluorescence-based thiol-reactive (MSTI) qHTS assay for identification of artifact compounds. (AID 1845221); conditions: MSTI thiol-reactivity probe, 1 h; series mostly up to 53.8 µM; further: nearly all actives have a fitted effect of over 65% in size; further: potency means the concentration at half of the fitted maximal effect;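 on activity change, negative = thiol reactive: thiol-reactive compounds lower the probe fluorescence signal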
Method in brief: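 Thiol-reactive compounds detected by quenching of 4 uM MSTI fluorescence (525/598 nm) after 1 h room-temperature dark incubation in PBS pH 7.4, 2% DMSO. qHTS titration; percent inhibition Hill-fitted against Acetyl-MSTI/MSTI controls.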

[5] = test system: Nanoluciferase (engineered Oplophorus gracilirostris luciferase); assay: Primary Nanoluciferase (NLuc) qHTS assay for identification of artifact compounds. (AID 1845222); conditions: NLuc-conditioned medium, Nano-Glo luminescence, 5 min; series mostly up to 54.1 µM;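 further: NLuc secreted into diluted conditioned medium of S16 cells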
Method in brief: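 qHTS format, against NLuc in S16 cell-conditioned medium. Nano-Glo substrate 1:100 was added after 15 min at room temperature. Luminescence was taken after a further 5 min.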

[6] = Primary redox qHTS assay for identification of artifact compounds. (AID 1845223); conditions: Amplex Red/HRP redox cycling with DTT, fluorescence; series mostly up to 53.8 µM
Method in brief: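 Redox-cycling detection via DTT (250 uM final) oxidation coupled to Amplex Red (25 uM)/HRP (250 mU/mL) in HBSS. 15 min preincubation plus 30 min after DTT, room temperature. Ex/Em 525/598 nm; 4-parameter Hill fit against DMSO and 10 uM DA3003.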

Sequence of Glutathione peroxidase 1 (Homo sapiens) (P07203 whole entry, looked up): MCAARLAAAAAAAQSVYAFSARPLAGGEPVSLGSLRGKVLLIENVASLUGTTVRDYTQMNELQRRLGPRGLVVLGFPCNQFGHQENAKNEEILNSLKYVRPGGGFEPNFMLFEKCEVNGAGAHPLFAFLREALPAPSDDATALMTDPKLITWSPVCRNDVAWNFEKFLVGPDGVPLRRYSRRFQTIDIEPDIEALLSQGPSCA
Sequence of Phospholipid hydroperoxide glutathione peroxidase GPX4 (Homo sapiens) (P36969 whole entry, looked up): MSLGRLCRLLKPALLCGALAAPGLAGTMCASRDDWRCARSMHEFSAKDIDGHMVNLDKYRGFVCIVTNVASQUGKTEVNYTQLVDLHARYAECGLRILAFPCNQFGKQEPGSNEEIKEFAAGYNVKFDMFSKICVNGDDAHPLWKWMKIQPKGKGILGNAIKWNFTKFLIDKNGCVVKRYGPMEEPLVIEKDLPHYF

Structure (SMILES) | Potency [1] | Potency [2] | Potency [3] | Potency [4] | Potency [5] | Potency [6] | activity, negative = inhibition [1] | outcome [2] | activity change, negative = inhibition [3] | activity change, negative = thiol reactive [4] | activity, negative = inhibition [5] | redox activity (% of DA3003) [6]
CC(=O)NC1=NN(C(C)=O)C(C)(c2ccccc2)S1 (stereo not given) | inactive | inactive | inactive | inactive | inactive | inactive | – | – | – | – | – | –
C=CC(=O)N1CCN(C(=O)CNc2cc(I)c(Cl)cc2O)CC1 | inactive | inactive | inactive | 8.44 µM (active) | inactive | inactive | – | – | – | – | – | –
COC(=O)c1cc(OC)c(O[C@@H]2O[C@@H](C)[C@H](O)[C@@H](O)[C@H]2O)c(OC)c1 | inactive | inactive | inactive | inactive | inactive | inactive | – | – | – | – | – | –
C=C1C[C@]23C[C@H]1[C@@H](O)C[C@H]2[C@@]12C=C[C@H](O)[C@@](C)(C(=O)O1)[C@H]2[C@@H]3C(=O)O | inactive | inactive | inactive | inactive | inactive | inactive | – | – | – | – | – | –
C=CC1(C)CC(OC(=O)/C(C)=C\COC(C)=O)C(C(=C)C(=O)O)C(O)C1C(=C)CO (stereo not given) | inactive | inactive | inactive | inactive | inactive | inactive | – | – | – | – | – | –
CC(=O)N[C@@H](CCCCN)C(=O)N(C)[C@@H](CC(C)C)C(=O)N[C@H](C(=O)N(C)[C@@H](Cc1ccccc1)C(=O)N[C@H](Cc1ccccc1)C(N)=O)C(C)C | – | – | – | – | – | – | 0.986% [at 4.49 µM] | inactive [at 4.52 µM] | 1.94% [at 6.45 µM] | 50.7% [at 6.41 µM] | 2.14% [at 6.45 µM] | -1.23% [at 6.41 µM]
O=C1CCC(c2ccccc2)(C2CCN(Cc3ccc(I)cc3)CC2)C(=O)N1 (stereo not given) | inactive | inactive | inactive | inactive | inactive | inactive | – | – | – | – | – | –
CON(C)C(=O)[C@H](O)[C@H](Cc1ccccc1)NC(=O)c1cc2cc(Cl)ccc2[nH]1 | inactive | inactive | inactive | inactive | inactive | inactive | – | – | – | – | – | –
COc1ccc(CCO[C@@H]2O[C@H](CO[C@@H]3OC[C@H](O)[C@H](O)[C@H]3O)[C@@H](O)[C@H](O)[C@H]2O)cc1 | inactive | inactive | inactive | 10.3 µM (active) | inactive | inactive | – | – | – | – | – | –
COCC1OC(OC(C)(C)C2CCC3(C)C=C(C4CCC5C4(C)CC(O)C4OC(C(C)(C)OC6OC(CO)C(O)C(O)C6NC(C)=O)CCC45C)CCC3O2)C(NC(C)=O)C(O)C1O (stereo not given) | inactive | inactive | – | – | – | – | – | – | 0.545% [at 11.6 µM] | 5.19% [at 11.5 µM] | -0.592% [at 11.6 µM] | 3.42% [at 11.5 µM]
C=C[C@H]1[C@H](O[C@@H]2O[C@H](CO)[C@@H](O)[C@H](O)[C@H]2O)OC=C(C(=O)OC)[C@H]1CCOC(=O)c1cc(O)c(O)c(O)c1 | inactive | inactive | inactive | 0.922 µM (active) | inactive | inactive | – | – | – | – | – | –
CC(=O)N1CCc2ccc(O)c(OC3OC(COC4OCC(O)(CO)C4O)C(O)C(O)C3O)c2C1Cc1ccc(O)cc1 (stereo not given) | inactive | inactive | inactive | inactive | inactive | inactive | – | – | – | – | – | –
COc1c2ccoc2cc2oc(CO[C@@H]3O[C@H](CO)[C@@H](O)[C@H](O)[C@H]3O)cc(=O)c12 | inactive | inactive | inactive | inactive | inactive | inactive | – | – | – | – | – | –
O=C1C=CC2OC(c3ccccc3)C(O)C2O1 (stereo not given) | inactive | inactive | inactive | 23.8 µM (active) | inactive | inactive | – | – | – | – | – | –
CC(=O)N[C@H](Cc1ccc2ccccc2c1)C(=O)N[C@H](Cc1ccc(Cl)cc1)C(=O)N[C@H](Cc1cccnc1)C(=O)N[C@@H](CO)C(=O)N[C@@H](Cc1ccc(O)cc1)C(=O)N[C@H](CCCNC(N)=O)C(=O)N[C@@H](CC(C)C)C(=O)N[C@@H](CCCN=C(N)N)C(=O)N1CCC[C@H]1C(=O)N[C@H](C)C(N)=O (Ac-[d2Nal][dPhe(4-Cl)][d3Pal]SY[dCit]LRP[dA]-NH2) | inactive | inactive | inactive | inactive | inactive | inactive | – | – | – | – | – | –
CCOCc1cc(OC)c(-c2ccc(C[C@H](NC(=O)c3c(F)cccc3F)C(=O)O)cc2)c(OC)c1 | inactive | inactive | inactive | inactive | inactive | inactive | – | – | – | – | – | –
COC(=O)c1cc(OC)cc(OC)c1C(=O)c1c(OC)cc2c(c1O)C1CCCC(C)(O2)O1 (stereo not given) | inactive | inactive | inactive | inactive | inactive | inactive | – | – | – | – | – | –
O=C(Nc1ccc(S(=O)(=O)Nc2ccccc2Cl)c(Cl)c1)c1ccccn1 | inactive | inactive | inactive | inactive | inactive | inactive | – | – | – | – | – | –
CC1(O)CC(O)C2(O)C=COC(O[C@@H]3O[C@H](CO)[C@@H](O)[C@H](O)[C@H]3O)C12 (stereo not given in full) | inactive | inactive | inactive | 11.7 µM (active) | inactive | inactive | – | – | – | – | – | –
COc1ccc(Oc2cc(C)c(-c3csc(NC(=O)c4ccncc4)n3)c(C)c2)cc1 | inactive | inactive | inactive | inactive | inactive | inactive | – | – | – | – | – | –
